From PubChem BioAssay
A1 inh: caspase 3/7 activation in MEF A1-2A-BIM cells, primary screen, A1 inhibitor project, cell-based, luminescence, HTS. Caspase-Glo 3/7 luminescence, 3 h; percent of clofoctol response, vehicle zero. caspase activation, % (no concentration beside the values). actives 0.066% (n = 330,000);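 active = over half of replicate activation scores above 10%, or exactly half above 10 with the replicate mean above 10; inconclusive = replicate mean below 10 yet half the replicates above 10; inactive = over half of replicates below 10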
AI-2 QS mod: Vibrio harveyi AI-2 quorum sensing modulators, primary screen, JMH597 strain, luminescence/OD600 ratio | Vibrio harveyi JMH597 AI-2 luminescence/OD600 ratio, 9 h; stronger effect = lower value; strain lacks LuxN and CqsS sensors; 0 = neutral-control median | activity change, % at 7.5 µM | actives 0.4% (n = 300,000); in the data active = activity change below about -75%, passing the limit was not always enough; inconclusive = no clear call, values can overlap the other calls;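 note: luminescence divided by OD600 gain over 9 h not by final OD600 alone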
aDG glyco up: activators of alpha-DG glycosylation, primary screen, uHTS, Pro5-aDG cells, AlphaScreen; actives 0.22% (n = 360,000); activation, % at 10 µM; alpha-DG glycosylation AlphaScreen (IIH6); 0% Pro5, 100% B10-LARGE cell signal;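 active = activation of at least 8% versus controls, or a plate z-score of at least 8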;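 note: Pro5 are CHO cells carrying HIG-tagged alpha-DG that lacks glycosylation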
ARNT TACC3 PPI: disruptors of ARNT/TACC3 protein interaction, primary screen, biochemical, AlphaScreen, single concentration. inhibition, % at 9.99 µM. AlphaScreen His-ARNT PAS-B/GST-TACC3 binding, luminescence; TACC3 fragment carries E629A point mutation. actives 0.66% (n = 390,000). Transforming acidic coiled-coil-containing protein 3 (Homo sapiens), Q9Y6A5. AID 623870, 2012;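 active = mean inhibition of replicates at least 50% and at least half of replicates each reaching 50%; inconclusive = half or more replicates reach 50% but mean below 50%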;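 note: 0% = complete ARNT plus TACC3 wells and 100% = ARNT alone without TACC3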
SUMO Mot1 rescue: yeast Mot1-301 growth rescue at high temperature, primary screen, SUMOylation pathway inhibitor project, S. cerevisiae, ATP luminescence, 38.5C; S. cerevisiae Mot1-301 growth rescue; percent above DMSO median, 100 means doubled; growth rescue, % at 18.8 µM; actives 1% (n = 320,000); AID 2716, 2010;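 active = every valid replicate shows activation above 250% relative to neutral control wells; inactive = the rest, any valid replicate at or below 250%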;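 note: OY570 slx delta 5 strain wells were the positive control but not used for scaling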
JMH597 growth rt: Vibrio harveyi growth inhibition, confirmation, counter-screen for AI-2 quorum sensing project, JMH597 strain, OD600 absorbance | shares compounds with AI-2 QS mod | 9 h; lacks LuxN and CqsS sensors | growth inhibition, % at 7.5 µM | actives 1% (n = 750);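 active = every replicate shows growth inhibition above 50%; inconclusive = at least half, but not all, replicates pass that cutoff; inactive = fewer than half of replicates pass it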
BB721 const-QS lum: luminescence inhibition in constitutive-on V. harveyi, confirmation, counter-screen for LuxS inhibitor project, strain BB721, luminescence readout. shares compounds with AI-2 QS mod. Vibrio harveyi BB721 luminescence, 9 h. inhibition, % at 7.5 µM. actives 95% (n = 750);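 active = inhibition above about 80% in every replicate, not just on average, limit read from the data; inconclusive = at least half of replicates past the limit, but not all; inactive = fewer than half of replicates past the limit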
BB721 growth: growth inhibition of V. harveyi BB721, confirmation, cytotoxicity control for AI-2 quorum sensing inhibitors, strain BB721, absorbance OD600 | shares compounds with AI-2 QS mod | AID 2728, 2010 | Vibrio harveyi BB721 growth, 9 h | growth inhibition, % at 7.5 µM | actives 3% (n = 750);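 active = every replicate shows growth inhibition above 50%; inconclusive = at least half but not all replicates above 50% inhibition; inactive = under half of replicates above 50% inhibition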
AI-2 QS JMH597: Vibrio harveyi AI-2 signaling luminescence modulation – JMH597 strain, confirmation | shares compounds with AI-2 QS mod | Vibrio harveyi JMH597 AI-2 quorum sensing luminescence, 9 h; luxN and CqsS knockout, AI-2 only | inhibition, % at 7.5 µM | actives 97% (n = 750) | AID 2736, 2010;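 active = every replicate shows more than 75% inhibition of signal versus neutral control wells; inconclusive = half to three quarters of replicates exceed 75% inhibition; inactive = fewer than half of replicates exceed 75% inhibition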
Active calls of the source: *. In the library only some 1.8% were active in any assay of this set; here they are far more common.

What do the screens show for `COc1ccc(Cc2nnc(CCc3ccccc3)s2)cc1`?
A1 inh: -1.7; AI-2 QS mod: inconclusive; aDG glyco up: -0.1; ARNT TACC3 PPI: -10.0; SUMO Mot1 rescue: 83.3; JMH597 growth rt: -30.7; BB721 const-QS lum: 78.3*; BB721 growth: -33.1; AI-2 QS JMH597: 86.4*

How did COc1cc(Cl)cc(C#N)c1OCC(=O)O do in these assays?
A1 inh: 1.7; AI-2 QS mod: -6.9; aDG glyco up: 0.1; ARNT TACC3 PPI: -5.7; SUMO Mot1 rescue: -8.3

What do the screens show for `Cc1cccc(NCc2nc(-c3ccccc3)no2)c1`?
A1 inh: 0.0; AI-2 QS mod: inconclusive; aDG glyco up: 0.0; ARNT TACC3 PPI: -8.3; SUMO Mot1 rescue: 5.4; JMH597 growth rt: 11.9; BB721 const-QS lum: 96.3*; BB721 growth: -10.7; AI-2 QS JMH597: 97.7*

What do the screens show for `C(=C\c1nc(-c2cccnc2)no1)/c1ccccc1`?
A1 inh: -4.2; AI-2 QS mod: -94.8*; aDG glyco up: 0.0; ARNT TACC3 PPI: -2.7; SUMO Mot1 rescue: 1.4; JMH597 growth rt: 28.8; BB721 const-QS lum: 98.5*; BB721 growth: 20.9; AI-2 QS JMH597: 99.0*

How did Cc1cccc(OCC(=O)O/N=C(\N)c2ccccn2)c1 do in these assays?
A1 inh: -2.1; AI-2 QS mod: -91.0*; aDG glyco up: -0.1; ARNT TACC3 PPI: -1.5; SUMO Mot1 rescue: -2.7; JMH597 growth rt: -1.3; BB721 const-QS lum: 93.1*; BB721 growth: -0.2; AI-2 QS JMH597: 96.0*

How did N#C/C(=N/Nc1ccccc1[N+](=O)[O-])C(N)=S do in these assays?
A1 inh: -0.1; AI-2 QS mod: 21.8; aDG glyco up: -0.1; ARNT TACC3 PPI: 0.5; SUMO Mot1 rescue: -6.2

How did O=C(CN1C(=O)CCC1=O)Nc1nc(-c2ccc3ccccc3c2)cs1 do in these assays?
A1 inh: 0.1; AI-2 QS mod: 17.5; aDG glyco up: 0.2; ARNT TACC3 PPI: -2.6

How did Cc1cc(C(=O)OCC(=O)c2ccc3c(c2)OCCO3)c(C)o1 do in these assays?
A1 inh: 0.2; AI-2 QS mod: -23.5; aDG glyco up: 0.0; ARNT TACC3 PPI: -1.0; SUMO Mot1 rescue: -10.9

Results for NC(=O)NC(=O)CN1C(=O)NC(c2ccccc2)(c2ccccc2)C1=O ?
A1 inh: -0.4; AI-2 QS mod: 7.3; aDG glyco up: 0.0; ARNT TACC3 PPI: 8.4; SUMO Mot1 rescue: 187.6

What do the screens show for `CCO/C=C1/C(=O)N(c2ccccc2OC)C(=O)c2ccccc21`?
A1 inh: 0.3; AI-2 QS mod: 49.2; aDG glyco up: -0.3; ARNT TACC3 PPI: 7.2; SUMO Mot1 rescue: 19.9

How did O=C(c1c(O)c2ccccc2oc1=O)C1CCC1 do in these assays?
A1 inh: 0.3; AI-2 QS mod: 35.7; aDG glyco up: -0.1; ARNT TACC3 PPI: -2.3; SUMO Mot1 rescue: 13.1

What do the screens show for `Cc1ccc(S(=O)(=O)N/N=C\C=C\c2ccccc2)cc1`?
A1 inh: 0.0; AI-2 QS mod: -98.1*; aDG glyco up: 0.5; SUMO Mot1 rescue: 30.0; JMH597 growth rt: 51.2; BB721 const-QS lum: 99.8*; BB721 growth: 24.7; AI-2 QS JMH597: 99.9*

How did CC(=O)Nc1c(C(=O)Nc2ccc3c(c2)OCO3)oc2ccccc12 do in these assays?
A1 inh: -0.6; AI-2 QS mod: 10.9; aDG glyco up: -0.2; ARNT TACC3 PPI: -0.3; SUMO Mot1 rescue: 146.8

Results for O=C(/C=C/c1ccccc1Cl)NCc1ccco1 ?
A1 inh: -0.1; AI-2 QS mod: -83.1*; aDG glyco up: 0.0; ARNT TACC3 PPI: 1.6; SUMO Mot1 rescue: 3.2; JMH597 growth rt: 4.8; BB721 const-QS lum: 93.0*; BB721 growth: 18.3; AI-2 QS JMH597: 93.7*

How did CC(C)c1ccc(/C=N/NC(=O)C2CCCC2)cc1 do in these assays?
A1 inh: 0.3; AI-2 QS mod: inconclusive; aDG glyco up: 0.8; ARNT TACC3 PPI: -16.1; SUMO Mot1 rescue: 26.4; JMH597 growth rt: -1.5; BB721 const-QS lum: 91.4*; BB721 growth: 3.9; AI-2 QS JMH597: 92.4*

What do the screens show for `CSc1ccccc1NC(=O)Nc1ccccc1Cl`?
A1 inh: -0.5; AI-2 QS mod: 24.5; aDG glyco up: 0.1; ARNT TACC3 PPI: -4.6; SUMO Mot1 rescue: -18.0

Results for Cc1ccc(CNC(=O)/C=C/c2cccs2)cc1 ?
A1 inh: -0.1; AI-2 QS mod: -96.2*; aDG glyco up: -0.1; ARNT TACC3 PPI: -3.3; SUMO Mot1 rescue: 17.8; JMH597 growth rt: 0.1; BB721 const-QS lum: 98.6*; BB721 growth: -10.2; AI-2 QS JMH597: 99.0*

What do the screens show for `C[C@@H]1CN([C@@H](C)CO)C(=O)c2cc(NC(=O)Cc3cn(C)c4ccccc34)ccc2O[C@@H]1CN(C)Cc1ccc(Oc2ccccc2)cc1`?
ARNT TACC3 PPI: -1.1

How did O=C(/C=C/c1cccc(Cl)c1)NCc1ccccc1 do in these assays?
A1 inh: 0.3; AI-2 QS mod: -89.2*; aDG glyco up: 1.3; ARNT TACC3 PPI: 14.9; SUMO Mot1 rescue: -12.6; JMH597 growth rt: 0.7; BB721 const-QS lum: 96.2*; BB721 growth: 0.2; AI-2 QS JMH597: 96.8*

Results for Cc1cccc(/C(N)=N/OC(=O)c2cccc3ccccc23)c1 ?
A1 inh: 0.9; AI-2 QS mod: -84.8*; aDG glyco up: 1.2; ARNT TACC3 PPI: -29.5; SUMO Mot1 rescue: 80.3; JMH597 growth rt: 61.6; BB721 const-QS lum: 97.5*; BB721 growth: inconclusive; AI-2 QS JMH597: 97.7*

What do the screens show for `Cc1c(Br)c([N+](=O)[O-])nn1CC(=O)NCc1ccccc1`?
A1 inh: 0.2; AI-2 QS mod: -4.8; aDG glyco up: 0.0; ARNT TACC3 PPI: 0.7; SUMO Mot1 rescue: 21.4

What do the screens show for `COc1ccc(NCc2cc(=O)oc3cc(NC(C)=O)ccc23)cc1`?
A1 inh: 1.8; AI-2 QS mod: -81.5*; aDG glyco up: -0.1; ARNT TACC3 PPI: -3.2; SUMO Mot1 rescue: -1.6; JMH597 growth rt: 8.0; BB721 const-QS lum: 88.1*; BB721 growth: 8.1; AI-2 QS JMH597: 92.5*
